DAX1 inh-1 – inhibits human nuclear receptor DAX1; AID 504766; 340,000 compounds, 0.99% hits; HEK293 Gal4-DAX1 luciferase reporter, luminescence; inhibition, % at 6.75 µM;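 active = inhibition above the mean over all tested compounds plus 3 SD, cut at about 4.2% in these data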;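 also: 0% = DAX1-transfected cells with DMSO and 100% = empty-vector control cells with DMSO; inhibition shows as a rise in luminescence from relieved DAX1 repression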
Target sequence (P51843 207-470 limits assumed): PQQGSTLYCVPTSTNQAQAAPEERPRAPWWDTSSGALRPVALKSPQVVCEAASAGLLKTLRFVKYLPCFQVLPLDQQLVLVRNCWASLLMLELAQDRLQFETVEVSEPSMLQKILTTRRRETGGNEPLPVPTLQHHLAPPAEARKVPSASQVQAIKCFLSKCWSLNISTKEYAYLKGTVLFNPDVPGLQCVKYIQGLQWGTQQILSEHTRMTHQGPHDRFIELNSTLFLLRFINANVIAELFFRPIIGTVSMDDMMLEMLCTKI
hcDAF-12 act – activators of H. contortus DAF-12 nuclear receptor; HEK293 hcDAF-12 lit1-tk-luc reporter, luminescence; 0% DMSO, 100% Δ7-dafachronic acid; activation, % at 6.8 µM; 370,000 compounds, 1.4% hits; AID 652067;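 active = activation above the mean of all tested compounds plus 3 SD, cut at about 5.5% in these data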;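 also: 100% = response to 3 µM Δ7-dafachronic acid high control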
hgDAF-12 ag – hgDAF-12 agonism, primary luciferase screen. AID 687014. 370,000 compounds, 1.8% hits. HEK293 GAL4-hgDAF12 UAS-luciferase reporter, agonist luminescence; normalized to butyrate control. activation, % at 6.8 µM;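 active = activation above a cutoff set at the mean of all screened compounds plus 3 SD, cut at about 10% in these data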;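 also: 0% = DMSO wells and 100% = sodium butyrate wells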
ssDAF-12 act – activators of S. stercoralis DAF-12 nuclear receptor | HEK293 ssDAF-12/GRIP1 lit1-tk-luc reporter, luminescence; % of 3 µM dafachronic acid response | activation, % at 6.8 µM | 370,000 compounds, 1% hits | AID 652126;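 active = activation above the mean over all tested compounds plus 3 SD, cut at about 0.9% in these data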;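 also: 0% = DMSO-only wells and 100% = 3 µM delta7-dafachronic acid wells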
SMARCA2 act – activators of SMARCA2 function; MG213 cells, MMTV-luciferase reporter, dexamethasone, overnight; activation, % at 9.1 µM; 370,000 compounds, 1% hits; AID 652017; in the data active = activation above about 7.8%;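 also: 0% = vehicle wells and 100% = reference activator wells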
DAX1 inh-2 – DAX1 (NR0B1) inhibition, primary screen. AID 652010. inhibition, % at 6.8 µM. HEK293T StAR-luciferase reporter, SF-1/DAX-1 repression relief. 370,000 compounds, 1.1% hits;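 active = inhibition above the mean over all tested compounds plus 3 SD, cut at about 3.6% in these data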;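 also: 0% = DAX-1 cells with DMSO and 100% = cells lacking DAX-1 with DMSO; higher inhibition means more luminescence from relief of DAX-1 repression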
DAX1 conf – confirmation of human DAX1 (NR0B1) inhibitors; HEK293T StAR-promoter luciferase reporter, SF-1/DAX-1 repression; shares compounds with DAX1 inh-2; AID 652134; 2,400 compounds, 87% hits; inhibition, % at 6.8 µM;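 active = inhibition above the average of every tested compound plus 3 SD, cut at about 3.8% in these data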;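 also: 0% = DAX-1 cells with DMSO and 100% = no DAX-1 control cells with DMSO; active compounds raise luminescence by relieving repression of the StAR reporter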
Target sequence (P51843 whole entry, looked up): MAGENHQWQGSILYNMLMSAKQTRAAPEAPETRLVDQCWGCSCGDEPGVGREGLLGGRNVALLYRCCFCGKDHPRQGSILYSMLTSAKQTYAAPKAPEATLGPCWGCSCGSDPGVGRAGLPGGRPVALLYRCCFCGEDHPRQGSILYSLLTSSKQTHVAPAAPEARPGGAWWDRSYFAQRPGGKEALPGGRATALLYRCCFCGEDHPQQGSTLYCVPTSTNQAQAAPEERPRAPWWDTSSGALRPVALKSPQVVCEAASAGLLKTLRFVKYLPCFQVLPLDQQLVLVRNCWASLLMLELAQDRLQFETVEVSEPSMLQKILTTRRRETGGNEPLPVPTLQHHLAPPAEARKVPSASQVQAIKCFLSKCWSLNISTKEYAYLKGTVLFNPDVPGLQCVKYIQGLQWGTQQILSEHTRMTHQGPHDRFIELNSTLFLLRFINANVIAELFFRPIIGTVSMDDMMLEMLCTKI
SF1 AF2mut Luc – counter-screen for DAX1 inhibitors: nonselective inhibitors with SF-1 AF2 mutant; shares compounds with DAX1 inh-2; HEK293 StAR-luciferase, luminescence; inhibition, % at 6.8 µM; 2,400 compounds, 78% hits; AID 652136;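 active = inhibition above the mean of all tested compounds plus 3 SD, cut at about 3% in these data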;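 also: 0% = DAX-1 transfected cells with DMSO and 100% = cells without DAX-1 with DMSO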
SMARCA2 conf – SMARCA2 activation, confirmation screen; shares compounds with SMARCA2 act; MG213 cells, MMTV-luciferase with dexamethasone, luminescence, overnight; MG213 cells expressing E1A, Rb sequestered; DMSO wells 0%, reference activator 100%; activation, % at 9.1 µM; 3,500 compounds, 30% hits;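 active = activation above its plate's cutoff, the mean activation of tested wells plus 3 SD, cut at about 7.9% in these data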
VP16 Luc act – counter-screen for SMARCA2 activators: GAL4-VP16 luciferase reporter activation; AID 686939; HEK293 GAL4-VP16 pG5luc reporter, luciferase luminescence; scaled: DMSO wells 0%, SAHA wells 100%; 3,500 compounds, 41% hits; shares compounds with SMARCA2 act; activation, % at 9.1 µM;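 active = activation above the solvent-only control well mean plus 3 SD, averaged across control plates, cut at about 5.2% in these data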
LXR ag – counter-screen for hcDAF-12 agonists: agonists of human LXR-beta; shares compounds with hcDAF-12 act; HEK293 Gal4-LXR tk-luc reporter, luminescence, 24 h; normalized: DMSO 0%, positive control 100%; activation, % at 6.8 µM; 3,400 tested, under 10 active;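 active = mean percent activation of the reporter above a cutoff set as the average over tested compounds plus their standard deviation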
hcDAF12 ag – confirmation of H. contortus DAF-12 agonists. AID 743032. HEK293 hcDAF-12 lit1-tk-luc reporter, luminescence; % of Δ7-dafachronic acid response. 3,400 compounds, 61% hits. shares compounds with hcDAF-12 act. activation, % at 6.8 µM;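 active = mean activation across triplicate tests above the threshold derived from the earlier primary screen, cut at about 5.5% in these data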;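 also: 0% = DMSO only wells and 100% = 3 µM Δ7-dafachronic acid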
hgDAF12 ag – confirmation of H. glycines DAF-12 agonists; shares compounds with hgDAF-12 ag; HEK293 GAL4-hgDAF12 luciferase reporter, agonist mode; percent of butyrate response; activation, % at 6.8 µM; 3,300 compounds, 80% hits; AID 743050;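 active = mean activation over triplicate wells above the hit cutoff derived from the earlier primary screen, cut at about 11% in these data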;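 also: 0% = DMSO low control and 100% = 2 mM sodium butyrate high control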
LXRb DAF12 ctr – activates human LXR-beta, counter-screen for DAF-12 agonists | shares compounds with hgDAF-12 ag | HEK293 Gal4-LXR luciferase reporter, 24 h | activation, % at 6.8 µM | 3,300 tested, under 10 active;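 active = mean activation of the triplicate above a set limit carried over from the primary screen, none filed active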
Starred values were filed as active, the others as inactive; . = no result shown. An excerpt weighted towards active compounds, which were near 4.8% of everything screened.

SMILES	DAX1 inh-1	hcDAF-12 act	hgDAF-12 ag	ssDAF-12 act	SMARCA2 act	DAX1 inh-2	DAX1 conf	SF1 AF2mut Luc	hgDAF12 ag	LXRb DAF12 ctr	others
Cc1cccc(NC(=O)C2CCCN2S(=O)(=O)c2cccc3cccnc23)c1C (configuration not stated)	.	-1.5	-1.7	-1.9	-3.4	-0.4	.	.	.	.
Cc1nn(-c2ccccc2)c(C)c1/C=N\N1CCN(Cc2ccccc2Cl)CC1	.	-3.8	-0.7	-1.2	-4.4	-0.9	.	.	.	.
c1ccc2sc(N3CCCCC3)nc2c1	2.7	1.6	13.3*	-0.3	1.8	7.8*	9.7*	6.5*	15.3*	0.6
Cc1ccc(NC(=O)N2CCc3ccccc3C2)cc1C	1.9	3.8	13.9*	-1.0	3.8	6.6*	8.6*	5.5*	13.2*	0.4
Cc1ccc(CC(=O)N2CCN(c3ccc([N+](=O)[O-])cc3)CC2)cc1	-2.1	-3.8	-0.7	-1.4	-1.2	-0.8	.	.	.	.
CC(C)Oc1cc(O)c2c(=O)c(-c3ccc(O)cc3)coc2c1	1.2	7.6*	26.0*	0.1	1.2	5.3*	11.3*	5.7*	20.1*	1.0	LXR ag=1.1;hcDAF12 ag=4.6
O=C(Cc1noc2ccccc12)Nc1ccc(Cl)cc1	2.4	-1.3	0.9	-1.6	-1.7	0.3	.	.	.	.
CCOC(=O)[C@@]12CCCC3=C1N(CCC3)C(=O)[C@H]2CC(=O)NCc1cccc(C(F)(F)F)c1	.	-0.3	-0.1	-1.7	-2.4	-0.5	.	.	.	.
COc1ccc(C(=O)Nc2ccc(N3CCN(C)CC3)cc2)cc1OC	2.6	2.7	6.2	-0.6	0.7	1.4	.	.	.	.
CCN(CC)c1ccc(N=Nc2nn(C)c(C)c2[N+](=O)[O-])cc1	0.1	3.9	16.2*	1.2*	3.8	4.7*	13.6*	5.2*	14.7*	0.8
CC(COc1ccc(CC#N)cc1)CN1CCC(C(O)(c2ccccc2)c2ccccc2)CC1 (configuration not stated)	.	1.3	-0.9	-1.3	0.6	-0.9	.	.	.	.
N#C/C(=N\Nc1ccc(Cl)cc1)C(=N)N1CCCCCC1	10.4*	4.5	17.9*	0.1	3.3	7.6*	21.5*	8.8*	24.4*	1.2
CC(=O)Nc1ccc2oc(-c3ccccc3Br)nc2c1	-0.3	8.3*	14.6*	0.2	2.8	5.5*	12.9*	4.7*	16.2*	0.9	LXR ag=1.4;hcDAF12 ag=4.0
CCOc1ccc(/C=N/Nc2ccccn2)cc1	1.0	6.0*	17.4*	0.7	2.7	5.8*	18.1*	10.1*	19.1*	1.2
Cc1ccc(NC(=O)COc2ccccc2C=O)cc1Cl	0.4	5.8*	20.1*	0.7	4.6	4.5*	9.6*	5.4*	15.4*	0.8
Nc1c(C(=O)Nc2cccc(F)c2)nnn1-c1ccc2c(c1)OCCO2	-1.0	7.0*	17.0*	0.9	3.6	4.5*	15.8*	5.2*	18.1*	1.1	LXR ag=1.9;hcDAF12 ag=8.4*
COc1ccccc1/C=C/C(=O)Nc1ccc2c(c1)CCC2	3.5	6.7*	16.3*	1.4*	8.9*	5.2*	7.7*	7.5*	18.6*	0.9	SMARCA2 conf=6.2;VP16 Luc act=13.7*;LXR ag=1.4;hcDAF12 ag=6.6*
N/C(=N\OC(=O)c1ccccc1Cl)c1ccncc1	-0.2	6.2*	14.2*	0.5	0.6	5.6*	6.8*	5.3*	13.2*	0.8
CCOc1ccc(-n2c(SCC(=O)Nc3ccc(S(=O)(=O)Nc4cc(C)nc(C)n4)cc3)nnc2-c2ccc(OC)cc2)cc1	.	-3.1	-0.9	-1.1	-6.6	-1.3	.	.	.	.
CC1([N+](=O)[O-])COC(c2cccc3ccccc23)OC1 (configuration not stated)	.	0.8	0.4	-1.2	1.5	-0.9	.	.	.	.
COC(=O)CSc1nc2cc(C)cc(C)c2cc1C#N	-0.6	0.7	6.5	-0.8	0.9	0.1	.	.	.	.
O=C1C(=Cc2cccs2)CCc2ccccc21	.	9.4*	18.0*	1.4*	10.1*	7.7*	11.9*	6.2*	18.5*	0.9	SMARCA2 conf=8.2*;VP16 Luc act=7.0*;LXR ag=1.8;hcDAF12 ag=8.7*
O=c1c2ccccc2oc2c1oc1ccccc12	2.6	4.8	15.2*	0.1	14.2*	6.6*	7.3*	6.5*	12.9*	0.4	SMARCA2 conf=5.1;VP16 Luc act=9.0*
Nc1ccc2oc(-c3ccccn3)nc2c1	1.8	1.6	4.6	-0.5	6.2	0.7	.	.	.	.
COc1ccc(-c2cc(=O)c3cc(OC)ccc3o2)cc1	3.3	8.1*	19.9*	0.1	9.8*	9.0*	9.7*	1.0	20.0*	1.4	SMARCA2 conf=5.6;VP16 Luc act=7.0*;LXR ag=1.9;hcDAF12 ag=7.2*
O=C(CCc1nnc(-c2ccccc2)o1)NCC1CCN(C2CCCC2)CC1	0.2	-1.5	-1.6	-1.1	2.3	1.1	.	.	.	.
COc1ccc([C@H]2CC(=O)C[C@@H](CCn3cc(-c4ccccc4)nn3)O2)cc1	.	-2.4	-0.8	-1.5	-0.2	-1.6	.	.	.	.
COc1ccc2oc3cc(NCCN(C)C)ccc3c(=O)c2c1	.	9.2*	43.0*	2.2*	20.8*	16.0*	21.7*	13.1*	41.6*	1.4	SMARCA2 conf=37.7*;VP16 Luc act=13.5*;LXR ag=2.2;hcDAF12 ag=8.4*
CC(=O)c1cc(-c2cc(C(=O)O)cc([N+](=O)[O-])c2)c(=O)n2c1CCC2	.	1.8	1.4	-0.8	-0.2	0.0	.	.	.	.

Screening results from PubChem.
